Pf growth 48h – Primary qHTS for delayed death inhibitors of the malarial parasite plastid, 48 hour incubation; P. falciparum luciferase growth in erythrocytes, 48 h; Potency, µM (titrated, usually from 28.7 µM), for inactives: at the highest dose activity change, negative = inhibition, hits mostly inhibitors; 310,000 tested, 5.9% active; AID 504832, 2011; further: potency means the concentration at half of the fitted maximal effect; on the % scale 0 is the no-effect control and ±100 the full control effect
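Luciferase-expressing parasites in RBCs, 2% Hct / 0.1% parasitemia final; RPMI 1640 + 0.5% Albumax; 37 C, 5% CO2, one generation; luminescence read-out, lower signal = inhibition.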
Shiga inhibitor – A qHTS for Small Molecule Inhibitors of Shiga Toxin | Vero cells, Shiga toxin protein synthesis inhibition reporter | inhibition, % at 38.7 µM | 290,000 tested, 9.2% active; in the data active means inhibition mostly above about 28%, no sharp cut-off; inactive means mostly below about 43%; further: 0% is about no effect
HCMV inh – qHTS Assay for inhibitors of the human cytomegalovirus (HCMV); HFF cells, HCMV-luciferase reporter, 72 h; hits give low values; activity change, negative = inhibition, % at 57.5 µM; 410,000 tested, 4.5% active; AID 1259415, 2018; in the data active means activity change below about -60%; inconclusive means no clear call, values can overlap the other calls; inactive means above about -39%; further: on the % scale 0 is the no-effect control and ±100 the full control effect
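Steps: HFFs plated, 16 h 37C; compounds added; HCMV-luciferase added to MOI 1 PFU/cell; 72 h 37C; OneGlo reagent, 5 min room temperature; luminescence read, normalized to controls.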
CHX counter – Cycloheximide Counterscreen for Small Molecule Inhibitors of Shiga Toxin. cell reporter, cycloheximide protein synthesis inhibition counterscreen. max response, %. 300,000 tested, 12% active. AID 2314, 2010; in the data active means max response mostly above about 13%, no sharp cut-off; inactive means mostly below about 14%; further: read at 38.3 µM for the half of the compounds with a filed dose; 0% is about no effect
Pf growth 96h – Primary qHTS for delayed death inhibitors of the malarial parasite plastid, 96 hour incubation; AID 504834, 2011; 320,000 tested, 6.9% active; P. falciparum luciferase reporter growth, 96 h; Potency, µM (doses to about 28.7 µM), without a hit: top-dose activity change, negative = inhibition, usual class: inhibitors; further: potency means the concentration at half of the fitted maximal effect; on the % scale 0 is the no-effect control and ±100 the full control effect
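Cell-based qHTS: luciferase-tagged P. falciparum in erythrocytes (2% hematocrit, 0.05% parasitemia final) incubated with compounds for 96 hours, 37 C, 5% CO2; luciferase detection reagent then added and luminescence measured.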
The depositor's hits bear a star; ? = inconclusive; / = no result shown. A selection: hits, their analogues and other compounds. The true share with any hit is near 20%. Unless noted, the call rests on the fitted dose curve; in most records, active means well fitted inhibition curve with a large enough effect; inconclusive means small, poorly fitted or top-dose-only effect, or another doubt; inactive means no such curve, though single readings can be large or run the other way.

SMILES | Pf growth 48h | Shiga inhibitor | HCMV inh | CHX counter | Pf growth 96h
O=C(CSc1nc(-c2cccs2)nc2cc(=O)[nH]n12)Nc1ccc(F)cc1 | / | / | -15.1 | / | /
N#CCCN1CCN(S(=O)(=O)c2ccc(C3CCCCC3)cc2)CC1 | -6.0% | / | ? | / | 43.0%
O=C(Nc1ccc2c(c1)OCO2)c1c(F)c(F)c(F)c(F)c1F | -5.7% | 5.6 | -22.4 | 9.5 | /
C/C(=N\NC(=O)CCCNc1ccccc1)c1ccncc1 | -1.6% | -3.5 | -26.6 | -1.0 | ?
Cc1oc(-c2ccccc2F)nc1CS(=O)CC(=O)NCc1ccc(F)cc1 (centres undefined) | 30.1% | 4.1 | 29.8 | -1.2 | 2.94µM*
O=C(Nc1ccncc1)c1c(F)c(F)c(F)c(F)c1F | 10.4µM* | 2.7 | -11.3 | -3.4 | -26.0%
COC(=O)c1cc(F)c(S(=O)(=O)N2CCN(S(=O)(=O)c3ccc4c(c3)OCCO4)CC2)cc1F | / | -5.3 | / | -9.0 | /
N/C(=N\OC(=O)CCC1CCCCC1)c1cccnc1 | 7.6% | 35.4* | -18.1 | 16.8* | 7.8%
CCc1ccccc1Nc1sc(C(=O)c2ccccc2)c(N)c1S(=O)(=O)c1ccccc1 | / | / | 2.2 | / | /
COc1cc(OC)c(/C=N/N2CCN(c3ccccc3OC)CC2)c(OC)c1 | -16.2% | 65.1* | -16.5 | 23.9* | ?
COc1ccc(-c2noc(CSc3nc(N)c(-c4ccccc4)c(=O)[nH]3)n2)cc1OC | 10.4% | -9.8 | -13.6 | -1.9 | -7.6%
c1ccc2nc(-c3ccc(N4CCOCC4)cc3)ccc2c1 | 69.3% | 67.2* | -26.7 | 32.5* | 104.7%
CNC(=S)N/N=C(\C)c1ccc2c(c1)OCO2 | 23.6% | 25.8 | -104.1* | 5.4 | ?
O=C(CSCc1ccccc1Cl)N1CCN(c2ccc(Cl)cc2)CC1 | / | / | -4.4 | / | /
COc1ccccc1NC(=O)c1cnn(-c2ccccc2)c1-n1cccc1 | / | / | -8.6 | / | /
CS(=O)(=O)N1CCN(c2ccccc2NC(=O)c2ccc3ccccc3c2)CC1 | 11.7µM* | -1.2 | -19.3 | -4.0 | ?
CCOc1ccc(NC(=O)C2(c3cccs3)CCOCC2)cc1 | / | / | 6.7 | / | /
COCc1nnc(NC(=O)c2ccc(S(=O)(=O)N3CCCC3)cc2)o1 | ? | 9.4 | -60.8* | 13.1 | ?
COC(=O)c1ccc2nc(Nc3nc4ccc(F)cc4s3)sc2c1 | 41.1% | -34.0 | -85.2* | 28.2* | 27.7%
N#Cc1c(N)n(C2OC(CO)C(O)C2O)c2ncnc(N)c12 (centres undefined) | / | / | -99.0* | / | /
CS(=O)(=O)c1cccc(C(=O)Nc2ccc(-c3nc4ccccc4[nH]3)cc2)c1 | ? | 5.8 | -65.1* | 23.9 | ?
CCC(=O)N1CCN(c2nc(CC)nc3sc4c(c23)CCCC4)CC1 | ? | -13.9 | -27.7 | -2.6 | -26.4%
Cc1cc(C)n2nc(SCCC(=O)NCc3ccccc3)nc2n1 | 0.0% | -18.2 | 52.2 | 1.3 | ?
O=C(Nc1ccccc1Oc1ccccc1)c1cc([N+](=O)[O-])ccc1Cl | ? | -4.1 | -77.4* | -3.1 | -17.3%
O=C(NCCCN1CCOCC1)c1cc(-c2ccc(F)cc2)on1 | 45.0% | 13.0 | -10.3 | 19.9 | 31.5%
SMILES | Pf growth 48h | Shiga inhibitor | HCMV inh | CHX counter | Pf growth 96h
Cc1ccc(NC(=O)CC2Oc3ccccc3NC2=O)cc1C (centres undefined) | / | / | 174.7 | / | /
Cc1ccc(CCNC(=O)c2c3c(nc4ccccc24)C(=O)N(C2CCCCC2)C3)cc1 | / | / | 8.4 | / | /
Cc1cnn(-c2cc(N/N=C/c3ccccc3F)ncn2)c1 | 25.3% | -10.3 | 2.3 | -4.4 | 13.1µM*
Cc1nn(-c2ccccc2)c2sc(C(=O)N(CC(=O)NC(C)(C)C)Cc3ccco3)cc12 | ? | 18.0 | -14.2 | 19.4* | ?
O=C(NCc1ccco1)C1CCN(c2nc3ccccc3n2Cc2ccccc2F)CC1 | / | 2.4 | -6.4 | 21.7* | -26.2%
CN1CCN(c2nc(-c3ccc(Cl)s3)cs2)CC1 | 67.5% | 50.5* | 57.1 | 46.0* | 65.7%
COCCCNCCCOc1ccc(C(C)(C)c2ccccc2)cc1 | ? | -9.6 | ? | -3.9 | 29.0%
Cc1ccc(C)c(-n2nnc(C(=O)Nc3ccc(Br)cc3)c2C)c1 | / | / | -18.8 | / | /
